Among the data in PubChem BioAssay (NCATS) are Potency and outcome values, retold here.

Records with an inconclusive call do not appear. Calls of active or inactive are those of the source. Calls come from the whole dose curve; as a rule, active = well fitted inhibition curve with a large enough effect; inconclusive = small, poorly fitted or top-dose-only effect; inactive = flat fitted curve, though single readings scatter.

Assay in all cases: qHTS profiling for inhibitors of Plasmodium falciparum proliferation (AID 504749); note: nearly all actives have a fitted effect of over 60% in size
Holding throughout (details): P. falciparum in erythrocytes, SYBR Green DNA, 72 h; series mostly up to 28.7 µM
(In general: Quantitative high-throughput screening tests each substance at several concentrations.)

In experiment [1] the test system is CP250. The method, boiled down:
(§1)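 In a 72 h erythrocytic culture (37 C, humidified, 5% CO2) at 2.5% hematocrit and 0.3% starting parasitemia, compounds were tested; SYBR Green I in detergent lysis buffer stained parasite DNA overnight.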

In experiment [2] the test system is CP262. In a few lines:
as §1

For experiment [3], the system named is CP266. In a few lines: as §1
Experiment [4] deals with CP269. In a few lines: as §1
For experiment [5], the system named is CP194. In a few lines: as §1
Experiment [6] has as its system CP201. In a few lines: as §1
For experiment [7], the system named is CP211. In a few lines:
as §1

The test system of experiment [8] is CP217. The method, boiled down:
as §1

Experiment [9] concerns CP237. The method, boiled down:
as §1

Experiment [10] relates to CP238. In a few lines: as §1
Experiment [11] deals with CP247. The method, boiled down: as §1
Experiment [12] concerns CP252. The method, boiled down: as §1
The test system of experiment [13] is CP256. The method, boiled down: as §1
Experiment [14] concerns CP260. In a few lines:
as §1

Experiment [15] concerns CP265. In a few lines: as §1
Experiment [16] deals with CP268. In a few lines: as §1
Experiment [17] concerns CP286. In a few lines:
as §1

The subject of experiment [18] is CP291. In a few lines: as §1
Experiment [19] relates to CP215. The method, boiled down: as §1
Potency is the fitted concentration of half-maximal effect.

As for `Cc1ccccc1C(OCCN(C)C)c1ccccc1` (configuration not stated), the Potency entry in experiment [1], in [2] and in experiment [4] was “inactive” throughout. For the same molecule, the molecule was called inactive in experiment [3].

On to `Nc1ccc(S(=O)(=O)Nc2ccnn2-c2ccccc2)cc1`, for which the Potency entry in experiment [5], in experiment [7], in experiment [8], in experiment [9], in experiment [10] and in experiment [11] was “inactive” each time. The Potency result in [1], in experiment [12], in experiment [13], in [14], in experiment [2] and in experiment [15] was “inactive” in each case. Further, the Potency result in experiment [16], in [4], in [17] and in experiment [18] was “inactive” throughout. Further, the molecule was classed as inactive in experiment [6] and in [3].

Consider `CC(c1cc2ccccc2s1)N(O)C(N)=O` (configuration not stated), for which the Potency result in experiment [5], in experiment [7], in experiment [8], in experiment [9], in [10] and in [11] was “inactive” in each case. The Potency entry in [1], in experiment [12], in experiment [13], in experiment [14], in [2] and in experiment [15] was “inactive” each time. The Potency entry in experiment [16], in experiment [4], in [17] and in [18] was “inactive” in each case. For the same molecule, the result in [6] and in [3] was inactive.

For `CCOC(=O)N1CCC(=C2c3ccc(Cl)cc3CCc3cccnc32)CC1`, the Potency is 3.98 µM (active) in experiment [8]; 8.91 µM (active) in [9]; 3.55 µM (active) in experiment [1]; 2 µM (active) in experiment [12]; 12.6 µM (active) in [14]; 10 µM (active) in experiment [15]. Also, the Potency entry in experiment [10] and in experiment [2] was “inactive” throughout.

As to `Cc1oncc1C(=O)Nc1ccc(C(F)(F)F)cc1`, the Potency result in experiment [5], in [7], in [8], in [9], in experiment [10] and in experiment [11] was “inactive” each time. The Potency entry in experiment [1], in [12], in experiment [13], in experiment [2], in experiment [16] and in experiment [4] was “inactive” each time. The Potency result in [17] and in [18] was “inactive” in each case. In addition, the result in experiment [6] and in experiment [3] was inactive.

On to `CCOC(=O)C1=C[C@]2(CC)CCCN3CCc4c(n1c1ccccc41)[C@@H]32`, for which the values for the Potency in [8], in experiment [15] and in [4] were 11.2 µM (active), 10 µM (active) and 13.5 µM (active), respectively. Further, the Potency result in [2] was “inactive”.

In the case of `CCCCNc1cc(C(=O)O)cc(S(N)(=O)=O)c1Oc1ccccc1`, the Potency result in experiment [5], in experiment [7], in experiment [8], in experiment [9], in experiment [10] and in experiment [11] was “inactive” throughout. Also, the Potency result in [1], in [12], in experiment [13], in [14], in experiment [2] and in experiment [15] was “inactive” throughout. The Potency result in [16], in experiment [4], in experiment [17] and in experiment [18] was “inactive” each time. The result in experiment [6] and in [3] was inactive.

Regarding `CN1CCN(CCCN2c3ccccc3Sc3ccc(C(F)(F)F)cc32)CC1`, in experiment [6], the molecule was classed as inactive. Moreover, the Potency was 12.6 µM (active) in experiment [9]; 3.16 µM (active) in experiment [10]; 8.91 µM (active) in [1]; 14.1 µM (active) in experiment [12]; 10 µM (active) in experiment [14]; 15.1 µM (active) in [4]. The Potency in [17] is 12.6 µM (active).

Regarding `CNC[C@H](O)c1cccc(O)c1`, the Potency result in [5], in experiment [7], in experiment [8], in experiment [9], in experiment [10] and in experiment [11] was “inactive” each time. The Potency result in experiment [1], in experiment [12], in experiment [13], in experiment [14], in experiment [2] and in experiment [15] was “inactive” throughout. Besides, the Potency entry in experiment [16], in experiment [4], in experiment [17] and in [18] was “inactive” throughout. Moreover, the molecule was called inactive in [6] and in experiment [3].

As for `NC(N)=NC(=O)c1nc(Cl)c(N)nc1N`, the Potency result in experiment [5], in [7], in experiment [12] and in experiment [2] was “inactive” throughout. For the same molecule, the molecule was called inactive in experiment [6] and in [3]. Further, the Potency in [9] was 8.91 µM (active); in [15] it was 11.2 µM (active).

As for `N[C@@H]1CONC1=O`, the Potency entry in [5], in [7], in [19], in experiment [8], in experiment [9] and in experiment [10] was “inactive” in each case. Also, the Potency entry in experiment [1], in [12], in [13], in experiment [14], in experiment [2] and in experiment [15] was “inactive” each time. Besides, the Potency result in [16], in [4], in experiment [17] and in experiment [18] was “inactive” in each case. The result in [6] and in experiment [3] was inactive.

Regarding `CCCc1nn(C)c2c(=O)[nH]c(-c3cc(S(=O)(=O)N4CCN(C)CC4)ccc3OCC)nc12`, the Potency result in [5], in [7], in experiment [19], in [8], in experiment [10] and in experiment [11] was “inactive” in each case. Moreover, the Potency entry in [1], in experiment [12], in experiment [13], in experiment [14], in experiment [2] and in experiment [15] was “inactive” in each case. For the same molecule, the Potency entry in [16], in experiment [4] and in experiment [17] was “inactive” in each case. In addition, the molecule was classed as inactive in experiment [6] and in [3].

Regarding `CC(C)C[C@H](NC(=O)[C@@H](O)[C@H](N)Cc1ccccc1)C(=O)O`, the Potency in experiment [5] was 6.75 µM (active); in experiment [7] it was 6.01 µM (active); in experiment [19] it was 6.75 µM (active); in experiment [8] it was 6.31 µM (active); in [9], 4.47 µM (active); in [10], 12.6 µM (active). In addition, the Potency in experiment [11] is 6.31 µM (active); in [1] it was 10 µM (active); in [12], 6.31 µM (active); in [13] it was 5.62 µM (active); in experiment [14] it was 4.47 µM (active); in experiment [15], 11.2 µM (active). Besides, the Potency is 13.5 µM (active) in [16], 9.53 µM (active) in experiment [4], 5.01 µM (active) in [17] and 5.36 µM (active) in experiment [18]. For the same molecule, the Potency result in experiment [2] is “inactive”.

As to `Cc1c(C)c2c(c(C)c1O)CCC(C)(COc1ccc(CC3SC(=O)NC3=O)cc1)O2` (configuration not stated), the result in [6] and in experiment [3] was inactive. In addition, the Potency result in experiment [10], in experiment [1], in experiment [12], in [13], in experiment [14] and in [2] was “inactive” throughout. Besides, the Potency entry in experiment [16], in experiment [17] and in experiment [18] was “inactive” in each case.

`C#Cc1cccc(Nc2ncnc3cc(OCCOC)c(OCCOC)cc23)c1`: the Potency in experiment [9] was 12.6 µM (active). Also, the Potency entry in [2] and in [15] was “inactive” each time. Besides, the molecule was classed as inactive in experiment [3].
